MITF primary = MITF inhibitors, primary screen, biochemical, AlphaScreen, human; AlphaScreen MITF homodimerization, bead proximity signal; 650,000 compounds, 0.91% hits; inhibition, % at 2.6 µM; AID 1259374, 2018; Microphthalmia-associated transcription factor (Homo sapiens), O75030; in the data active = inhibition above about 50%;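 note: 0% = vehicle wells with protein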
Target sequence (O75030 whole entry, looked up): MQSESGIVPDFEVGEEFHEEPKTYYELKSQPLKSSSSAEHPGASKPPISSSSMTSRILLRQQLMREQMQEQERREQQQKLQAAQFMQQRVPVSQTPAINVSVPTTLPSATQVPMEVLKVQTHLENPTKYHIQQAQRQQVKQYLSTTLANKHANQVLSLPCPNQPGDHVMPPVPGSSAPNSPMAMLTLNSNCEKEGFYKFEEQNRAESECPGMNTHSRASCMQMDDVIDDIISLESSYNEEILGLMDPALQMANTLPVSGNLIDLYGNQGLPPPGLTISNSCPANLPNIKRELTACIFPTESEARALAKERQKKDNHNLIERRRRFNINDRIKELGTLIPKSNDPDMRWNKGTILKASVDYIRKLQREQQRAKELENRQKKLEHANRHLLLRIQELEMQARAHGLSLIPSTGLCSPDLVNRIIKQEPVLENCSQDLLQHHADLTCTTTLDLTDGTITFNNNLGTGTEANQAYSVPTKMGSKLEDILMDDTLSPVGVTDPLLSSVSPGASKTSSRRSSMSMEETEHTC
TEAD-YAP inh = TEAD-YAP interaction inhibition, primary screen, TEAD-YAP interaction inhibitor project, luminescence, HEK-TIYL cells; TEAD-Gal4/YAP UAS-luciferase luminescence; inhibition, % at 9.12 µM; 640,000 compounds, 1.4% hits; AID 1259422, 2018; in the data active = inhibition above about 32%;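 note: 0% = median of test compound wells and 100% = reference inhibitor wells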
GPR151 activ = activators of human GPR151, primary screen, cell-based, PathHunter beta-arrestin, luminescence | AID 1508602, 2020 | activation, % at 11.2 µM | PathHunter beta-arrestin GPR151 cells | 650,000 compounds, 1% hits | G-protein coupled receptor 151 (Homo sapiens), Q8TDV0; in the data active = activation above about 4.9%;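 note: 0% = median of compound wells and 100% = cells with positive control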
FBW7 act = FBW7 E3 ligase activators, primary screen, biochemical, AlphaScreen, human; F-box/WD repeat-containing protein 7 (Homo sapiens), Q969H0; AlphaScreen FBW7–phospho-cyclin E peptide binding, activator screen; normalized activity (activation), % at 26.1 µM; 650,000 compounds, 0.13% hits; AID 1259310, 2017; in the data active = normalized activity above about 1.9%;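 note: purified mutant Fbw7 with reduced substrate affinity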
An asterisk follows results filed as active. Only some compounds are listed: those with a hit (about 3.5% of all), similar ones and a draw of the others.

SMILES	MITF primary	TEAD-YAP inh	GPR151 activ	FBW7 act
COC(=O)c1ccc(NS(=O)(=O)c2ccc(OC)cc2)cc1	0.5	-3.1	-1.0	0.1
CCOc1ccc(NC(=S)NCC(c2cccnc2)N(C)C)cc1 (centres undefined)	-2.9	-4.7	-0.6	-0.2
C=CCNc1cc(-c2ccccn2)nc(-c2ccccn2)n1	115.0*	49.5*	1.4	-1.0
COCCn1c(C)cc(C(=O)COC(=O)c2ccccc2Nc2ccccc2)c1C	13.1	74.5*	-1.1	0.4
COc1ccc(/C=N/NC(=O)c2cn(C)c3ccccc23)cc1O	5.9	32.7*	-0.4	0.1
O=C(Cn1nc(-c2ccccc2F)ccc1=O)Nc1cccnc1	-4.2	0.7	-0.8	-0.1
O=C(COc1ccc(Cl)cc1Br)Nc1nccs1	-2.1	88.7*	-7.8	0.0
CC(=O)N(C(C)=O)c1ccc(-c2cnc(-c3ccc(N(C(C)=O)C(C)=O)cc3)nc2)cc1	5.1	-0.2	0.6	-0.2
Cc1nc(/N=C(\N)Nc2ccccc2)[nH]c(=O)c1C	12.0	7.1	-0.2	2.2*
CCN(CC)CCNC(=O)C(=O)Nc1cccc(F)c1	7.6	-27.6	0.7	-0.1
COc1cc(-c2cnc3c(NCc4cccs4)nccn23)cc(OC)c1OC	-1.5	38.3*	0.2	1.9*
COCC(C)n1c(C)cc(C(=O)COC(=O)c2cc(OC)c(OC)cc2[N+](=O)[O-])c1C (centres undefined)	10.7	1.5	1.2	-0.1
C/C(=N\NC(=O)c1cc(-c2ccc(CC(C)C)cc2)n[nH]1)c1ccncc1	0.4	67.2*	-0.8	0.0
CCC(C)N(C(=O)CCl)C1CCS(=O)(=O)C1 (centres undefined)	11.6	56.1*	2.2	-0.1
O=C(COC(=O)c1cc(O)c(O)c(O)c1)NC1CCCc2ccccc21 (centres undefined)	32.3	7.8	-0.8	-0.2
CCc1ccc(OCCCNC(=O)Nc2cc(OC)c(OC)c(OC)c2)cc1	-20.9	8.5	-0.3	0.0
O=c1[nH]c2ccccc2nc1/C=C(\O)c1ccc([N+](=O)[O-])cc1	4.6	3.0	-0.7	0.1
COc1cc(C2C3=C(CCCC3=O)Nc3ccc4ncccc4c32)ccc1OC(C)=O (centres undefined)	17.3	54.4*	1.2	0.0
CCN(CC)Cc1cc(O)c(CN(CC)CC)cc1O	76.0*	4.2	-1.0	-0.1
CCOc1ccc(N(C(C)C(=O)Nc2ccccc2C(=O)OC)S(C)(=O)=O)cc1 (centres undefined)	-9.8	34.7*	-1.1	0.0
Clc1ccc(-n2ncc3c(N4CCN(c5ccc(Cl)c(Cl)c5)CC4)ncnc32)cc1	9.9	8.8	-0.5	0.3
O=c1[nH]c(=S)n(Cc2ccco2)c(O)c1/C=C1\C=Nc2ccc(Br)cc21	83.8*	10.7	0.1	-1.0
CC(C)CN(C(=O)CCl)C1CCS(=O)(=O)C1 (centres undefined)	7.4	66.3*	-0.6	-0.1
CCc1ccc(C(=O)N[C@H]2C[C@H]3C(=O)N[C@@H](CO)C(=O)N3C2)cc1	9.6	0.7	-0.2	0.1
Cc1cc(C(=O)N/N=C/c2cc(N=Nc3ccccc3)ccc2O)n[nH]1	28.4	61.6*	-0.4	0.0
SMILES	MITF primary	TEAD-YAP inh	GPR151 activ	FBW7 act
CCN(CC(=O)NCc1cccs1)C(=O)c1cc2c(s1)CCCC2	1.1	9.1	-2.3	0.0
CCCCN(CC)C(=O)Cn1cnc2scc(-c3ccccc3)c2c1=O	3.2	9.3	0.1	-0.1
CON(C)C(=O)N1CCc2c(F)c(F)c(F)c(F)c21	-2.3	0.7	-1.0	-0.2
O=C(CN1C(=O)c2ccccc2C1=O)NCC1COc2ccccc2O1 (centres undefined)	0.8	-1.0	-1.8	-0.3
COc1ccc(C2CC(c3ccc(F)cc3)n3ncnc3N2)cc1 (centres undefined)	9.9	-2.8	0.6	-0.1
COc1ccc(S(=O)(=O)Nc2cccc(SC)c2)cc1C	9.8	2.8	-0.4	0.0
CC(=C/c1ccccc1)/C=N/n1c(-c2ccncc2)n[nH]c1=S	1.6	38.7*	0.6	0.0
Cc1ccc(C(O)(C(F)(F)F)C(F)(F)F)c(O)c1C	-3.6	-1.8	-0.6	0.0
CCOC(=O)N1CCN(c2cc(Nc3ccc(OC)cc3)c3c4c(onc24)-c2ccccc2C3=O)CC1	-5.8	-0.1	-0.3	-0.4
N/C(=N\OC(=O)/C=C/c1ccccc1Cl)c1ccccn1	-4.9	73.5*	-6.4	-0.1
Cc1ccsc1C(=O)Nc1nc2ccc(S(C)(=O)=O)cc2s1	3.1	62.2*	-11.5	-0.1
N#Cc1cc2cc3c(cc2nc1SCC(=O)NCCc1ccccc1)OCCO3	17.6	34.4*	1.1	0.1
Cc1cccc(NC(=O)CCc2csc(NC(=O)c3ccc(F)cc3)n2)c1C	2.9	40.0*	1.6	0.1
COCCNc1ccc2ncc(-c3cccc(N(C)C)c3)n2n1	10.2	15.7	-0.2	-0.6
CCOC(=O)c1c(C)[nH]c(C(=O)COC(=O)C(CC(C)C)NC(N)=O)c1C (centres undefined)	4.9	-1.2	2.2	0.1
COc1cccc(/C=N/NC(=O)c2cc(-c3cccn3C)n[nH]2)c1O	18.2	38.2*	0.4	-0.9
Oc1ccc(-c2nc3cc4sc(-c5ccc(O)cc5)nc4cc3s2)cc1	6.8	12.2	0.1	0.0
Oc1ccc(-c2cnc(-c3ccc(O)cc3)nc2)cc1	3.8	95.1*	-1.6	0.0
Cc1cc(C(=O)N2CCc3ccccc32)n(-c2ccccc2)n1	2.8	35.0*	0.6	-0.3
COc1ccc(NS(=O)(=O)c2ccc(S(=O)(=O)N3CCOCC3)cc2)cc1	2.0	-1.0	-0.2	-0.2
O=C(CSc1nnc(-c2cccs2)n1CC1CCCO1)NNC(=O)c1cccs1 (centres undefined)	0.8	-4.0	0.1	0.1
Cc1cc2c(c(=O)[nH]1)C(c1ccc(C(C)C)cc1)C(C#N)=C(N)O2 (centres undefined)	12.6	3.8	-0.2	0.0
CC(=O)NC1=NN(C(C)=O)C(C)(c2cccc(OC(C)=O)c2)S1 (centres undefined)	0.0	63.8*	1.1	0.1
OCCCNc1ccc2ncc(-c3ccsc3)n2n1	-0.2	51.0*	-1.6	0.8
COc1ccc(CCNc2cc(N3CCCCC3)ccc2[N+](=O)[O-])cc1OC	8.5	38.8*	-0.2	-0.3
Nc1ccccc1OCC(=O)O	-5.3	-6.9	-0.8	-0.1
Nc1nc2ccc(Oc3ccc4nc(N)sc4c3)cc2s1	15.7	32.8*	0.8	0.4
CC(=O)CC(=O)Nc1ccnn1-c1ccccc1	-16.7	1.4	-1.2	-0.1
NC(C(=O)Nc1ccc(-c2ccnc3[nH]ccc23)cc1)c1ccc(Cl)cc1 (centres undefined)	11.4	8.5	0.0	0.1

Screens as filed in PubChem.
